TTR transcr act – increases transthyretin transcription. SH-SY5Y TTR promoter Gaussia luciferase, luminescence; 100% = recombinant luciferase protein wells. activation, % at 16.7 µM. 92,000 compounds, 1.3% hits;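 active means activation above the mean of all tested compounds plus 3 SD, cut at about 9.5% in these data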;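 further: cells exposed to compounds for one day before reading; 0% = median of all test compound wells on the plate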
TTR inh HuH7 – counter-screen for TTR activators: TTR transcription inhibitors in HuH7 cells; shares compounds with TTR transcr act; HuH7 TTR promoter-Gaussia luciferase reporter, luminescence; inhibition, % at 16.7 µM; 1,100 compounds, 4% hits; AID 1117279;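 active means average inhibition above the solvent-only control wells' mean plus 3 SD, cut at about 15% in these data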;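 further: 0% = cells with DMSO only and 100% = cells with inhibitor control FD; inhibitors lower well luminescence so higher value means more inhibition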
TTR up confirm – confirmation of human transthyretin transcription activators. shares compounds with TTR transcr act. SHSY5Y TTR promoter Gaussia luciferase, luminescence; 100% = purified Lucia enzyme wells, no cells. activation, % at 16.7 µM. 1,100 tested, under 10 active;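 active means mean activation above a set limit taken from the earlier primary screen, cut at about 11% in these data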;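 further: 0% = DMSO-treated cells and 100% = recombinant Lucia luciferase without cells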
An asterisk follows results filed as active. Only a selection was taken, and hits are over-represented in it overall.

SMILES | TTR transcr act | others
O=C(Nc1ccccc1)c1cc(C2CCCN(C(=O)c3ccc4c(c3)CCO4)C2)on1 (stereo not given) | -0.8
COc1cccc(C2=NOC(C(=O)Nc3ccc4c(c3)OCO4)C2)c1OC (stereo not given) | 0.1
C=CCN1C(=O)[C@H](CC(=O)NCCc2ccccc2OC)[C@@]2(C(=O)OCC)CCCC=C12 | 0.9
CCOC(=O)[C@@]12CCC3=C1N(CCC3)C(=O)[C@H](CC(=O)N1CCCC1)C2 | -1.5
Cc1cc(C)c(-c2c(O)c3cccnc3n(C)c2=O)c(C)c1 | 10.5* | TTR inh HuH7=-10.1;TTR up confirm=0.4
Cc1ccc(C(=O)OCC(=O)NC2CCCc3ccccc32)o1 (stereo not given) | 18.1* | TTR inh HuH7=-9.0;TTR up confirm=-0.4
C[C@@H]1CCCCO[C@@H](CN(C)Cc2ccc(C(=O)O)cc2)[C@@H](C)CN([C@H](C)CO)C(=O)c2cc(NS(C)(=O)=O)ccc2O1 | -0.5
CN1C(=O)C(=O)N2C(=C[C@]3(c4c[nH]c5ccccc45)c4ccccc4N[C@H]23)C1=O | 0.9
N#CCCN(C(=O)COC(=O)CNS(=O)(=O)c1ccc2ccccc2c1)c1ccccc1 | 6.4
Cc1ccc(S(=O)(=O)NC(=O)Nc2nnc(C3CC3)s2)cc1 | -0.7
COc1ccccc1CC(NC(C)=O)C(=O)NC1CCN(C(=O)Nc2ccc(F)cc2)CC1 (stereo not given) | 0.9
O=C1CC(C(=O)N2CCc3ccccc32)CN1c1cccc(C(F)(F)F)c1 (stereo not given) | -0.2
Cc1ccccc1Nc1nc2ccccc2n1C(C)C | -0.1
O=C(NCc1csc2ccccc12)Nc1cc(Cl)cc(Cl)c1 | 1.4
CCOC(=O)c1cnc(-c2ccccc2)nc1N1CCOCC1 | -1.4
CCOC(=O)C1=CCC(c2cc3ccc(OC)cc3n2C(=O)OC(C)(C)C)NC1 (stereo not given) | 0.8
CCC[C@H]1CN(Cc2cccnc2)C(=O)[C@@H]1CC(=O)Nc1ccc(Br)cc1 | -0.2
COC(=O)c1sccc1NC(=O)Nc1cc(C)cc(C)c1 | -1.6
COc1ccc(S(=O)(=O)N(C)C[C@@H]2OCc3cnnn3CCCC(=O)N([C@@H](C)CO)C[C@@H]2C)cc1 | 2.7
O=C(c1ccccc1)N1CCN(C(=S)NCCc2ccccc2)CC1 | -1.1
Cc1cc(C(c2cc(C)c(N)c(C)c2)c2ccco2)cc(C)c1N | -0.5
Cc1cc(C(=O)N/N=C/c2cccc(OC(=O)c3cccc(Br)c3)c2)n[nH]1 | -1.5
CCOc1ccc(C(=O)N[C@H](C(=O)Nc2ccccc2OC)C(C)C)cc1 | 1.8
Nc1[nH]c2cc(C(F)(F)F)ccc2c1C(=O)N1CCN(CCc2ccccc2)CC1 | -0.7
COC(=O)CSc1nc2ccccc2n1CC(=O)N(C(C)C)C(C)C | 12.8* | TTR inh HuH7=-5.4;TTR up confirm=-1.3
SMILES | TTR transcr act | others
CCOC(=O)Cn1c(=O)sc2ccccc21 | 17.3* | TTR inh HuH7=-3.9;TTR up confirm=0.1
CC1CCN(C(=O)c2ccccc2NC(=O)c2cccc(S(=O)(=O)N(C)C)c2)CC1 | 1.4
CCCNC(=O)c1csc(Nc2cccc3ccccc23)n1 | 0.2
CCCCOCCCNC(=O)C[C@H]1C[C@@]2(C(=O)OC)C(=C[C@H](COCc3ccccc3)O[C@@H]2C)N(Cc2ccc(Cl)cc2Cl)C1=O | -0.3
O=C(NCCNS(=O)(=O)c1ccc(C(F)(F)F)cc1)N1CCOCC1 | 11.7* | TTR inh HuH7=-6.0;TTR up confirm=-0.5
S=c1[nH]nc(COc2ccccc2)n1/N=C/C=C/c1ccco1 | 3.2
CC(=O)Nc1sc2c(c1-c1nc3ccccc3s1)CNC2 | 0.1
Nc1cc(C(=O)OCC(=O)NNC(=O)c2ccccc2F)ccc1Cl | 3.5
CCCCCNC(=O)C(C)Sc1ccc(Cl)cc1 (stereo not given) | 2.0
CC(=O)N1CCN(S(=O)(=O)c2ccc(Cl)cc2F)CC1 | 1.0
CCCc1nnc(-c2ccc(OC)cc2)o1 | 11.7* | TTR inh HuH7=-1.3;TTR up confirm=-0.8
c1ccc(-c2nnc(-c3ccccn3)nn2)nc1 | 10.3* | TTR inh HuH7=-2.3;TTR up confirm=-0.3
COC[C@H]1CCCN1c1ccc2c(c1)OCCCN(C1CC1)S2(=O)=O | -0.1
CCc1nc2ccc(C(=O)NCc3ccc(OC)cc3)cn2c1N(CCC(C)C)CCN(C)C | 2.5
CO[C@H]1O[C@H](C)[C@@H](O)C[C@H]1NC(=O)OCc1ccccc1 | 0.6
CCCCCCCCN1C(=O)[C@@H](CC(=O)NCCC(C)C)C[C@@]2(C(=O)OC)C1=C[C@H](C(C)C)O[C@@H]2C1CC1 | -0.2
COc1ccc(/C=N/NC(=O)c2cc(C34CC5CC(CC(C5)C3)C4)[nH]n2)cc1OC | 4.9
CCCNC(=O)C(Cc1ccccc1)NC(=O)c1ccc(C(F)(F)F)cc1 (stereo not given) | 3.1
CCCCc1cc(=O)oc2cc(OCC(=O)NCCN3CCOCC3)c(Cl)cc12 | 11.1* | TTR inh HuH7=-24.6;TTR up confirm=1.9
N/C(=N\OC(=O)c1cccnc1)c1ccc(Cl)cc1Cl | -0.2

Source: PubChem BioAssay
